Results published in PubChem BioAssay (NCI).
Compounds without any hit were thinned out: in the full panel of roughly 79,000, 15% have a hit. A number with no mark means an inactive call. Active and inactive are the calls of the source. No stated cut-off is given here; in the data, active means growth inhibition above about 70%; inactive means the rest. Where a SMILES comes first, the peptide text is derived from it. The star is where a group is joined. Cbz = O=C(OCc1ccccc1)*

Assay: NCI Yeast Anticancer Drug Screen. Data for the rad50 strain (AID 155);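 further: 0% = growth of vehicle-only cultures of the same strain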
Conditions: S. cerevisiae rad50 strain growth inhibition; at 50.0 µM; hits give high values
Summary of the method: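 Growth of the mutant yeast was measured after compound exposure and referenced to vehicle-treated cultures.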

Compound | growth inhibition
COC(=O)C1C2OC(C(Br)C2Br)C1C(=O)O (configuration not stated) | -6.2%
CC(C)(S)CNCCSC(=O)c1ccccc1 | 2.8%
CCN=C(NCC)N(CC)CC | -20.4%
Nn1cnc2nccnc2c1=O | 1%
CCOC(=O)NC(=S)C1=C(N2CCOCC2)CCC1 | -16.1%
COC(=O)/C=C/C(=O)N1CC(C)N(C(=O)/C=C/C(=O)OC)CC1C (configuration not stated) | -8.45%
CCn1ncc2c1nc(-c1ccccc1)c[n+]2[O-] | 17.1%
NNc1cc(=O)[nH]c(N)n1 | -17.6%
CC(C)(C)SCC(=O)O | -21.6%
CCOC(=O)NC(=O)c1cn(CCN2CCN(C(=O)NCCCCCCNC(=O)N3CCN(CCn4cc(C(=O)NC(=O)OCC)c(=O)n(CCN(CC)CC)c4=O)CC3)CC2)c(=O)n(CCC(CC)CC)c1=O | -10.1%
ClC(Cl)(Cl)c1ccc(C2OCCO2)cc1 | -17.8%
CN(/N=C/c1ccccn1)C1=NCCCN1 | -20.2%
CCOC(=O)c1ccc(NC(=O)Oc2ccc(SC)cc2)cc1 | 8.2%
COc1ccc(N=Cc2cc(Cl)cc(Cl)c2OC(=O)c2ccccc2)cc1 | -10.6%
CC1(C)CCC23CCC4(C)C(CCC5C6(C)CCC(=O)C(C)(C)C6CCC54C)C2C1OC3 (configuration not stated) | -27.4%
CC(NC(=O)C(=O)c1ccccc1)c1ccccc1 (configuration not stated) | 10.4%
O=C(O)c1cc(-c2ccccc2)ccc1O | 27.8%
Cc1c(C(=O)O)n2cnnc2c2ccccc12 | 22.8%
Fc1c(F)c(-c2c(F)c(F)c(Br)c(F)c2F)c(F)c(F)c1Br | 2.5%
CC1(C)Cc2c(oc3ncnc(N)c23)CS1 | -10.3%
CCNc1ccc(S(=O)(=O)O)cc1C(=O)O | 0.45%
COc1ccc(OC)c(NC(=O)C(=O)NNC(=O)c2sc(NNC(C)=O)nc2C)c1 | 66.7%

Assay: NCI Yeast Anticancer Drug Screen. Data for the mec2-1 strain (AID 157)
Conditions: S. cerevisiae mec2-1 strain, at 50.0 µM, hits give high values
Summary of the method: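 Readout is yeast growth inhibition, normalised to vehicle-treated controls, in the mec2-1 strain exposed to compound.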

Compound | growth inhibition
C/C(=N\NC(=S)N1CCCC1)c1ccc[nH]1 | 3.05%
CC(CC(C)(C)C)C(=O)NC(N)=O (configuration not stated) | -4.05%
CN(C)CCC(C(N)=O)c1ccccc1 (configuration not stated) | -1.7%
CC1(O)C2C3C(I)C4C5C3C1C5C42 (configuration not stated) | 9.05%
CCOC(=O)c1cnc2nc[nH]n2c1=O | -54.5%
NC(=O)C(Cc1ccc(O)cc1)NC(=O)c1ccccc1 (configuration not stated) | -16.6%
N/C(CC/C(N)=N\O)=N\O | -15.8%
CS(=O)(=O)N1COC(=O)[C@@H]1c1ccccc1 | 25.4%
CCCCCCC(O)C/C=C/CCCCCC/C(C(=O)OC)=C(/O)C(=O)OCC (configuration not stated) | -3.35%
[N-]=[N+]=Nc1ccc(NCCCCCC(=O)ON2C(=O)CCC2=O)c([N+](=O)[O-])c1 | 9.25%
Cc1nc(N(C)C)oc(=O)c1Cc1ccccc1 | 18.6%
CCOC(=O)CCC(NC(=O)OCc1ccccc1)C(=O)NC(CCC(=O)OCC)C(=O)OCC (configuration not stated) (Cbz-Glu(OEt)-Glu(OEt)-OEt; configuration not given here) | 3.15%
CCCCCC(Cl)(CC)CCCCC | -0.6%
CN1CC(=O)N(CO)/C1=N\CO | -5.45%
CCOC(=O)C(=CNc1ccc(N(CC)CC)cc1)C(=O)OCC | -7.85%
CCCCCCCCCCCCN1CCCN(CCCCCCCCCCCC)CC1 | 99.2% (active)
ClC/C(=N\N1CCCCCC1)c1ccccc1 | -4.05%
COc1cccc2c(SCC(=O)Nc3ccccc3-c3ccccc3NC(=O)CSc3c4ccccc4nc4c(OC)cccc34)c3ccccc3nc12 | 3.35%
COC(=O)C1C2OC(C(Br)C2Br)C1C(=O)O (configuration not stated) | 2.2%
CC(C)(S)CNCCSC(=O)c1ccccc1 | -0.2%

Compound | growth inhibition
CCN=C(NCC)N(CC)CC | -5.75%
Nn1cnc2nccnc2c1=O | 4.65%
CCOC(=O)NC(=S)C1=C(N2CCOCC2)CCC1 | -34.4%
COC(=O)/C=C/C(=O)N1CC(C)N(C(=O)/C=C/C(=O)OC)CC1C (configuration not stated) | -3.55%
CCn1ncc2c1nc(-c1ccccc1)c[n+]2[O-] | 4%
NNc1cc(=O)[nH]c(N)n1 | -18.6%
CC(C)(C)SCC(=O)O | -19.6%
CCOC(=O)NC(=O)c1cn(CCN2CCN(C(=O)NCCCCCCNC(=O)N3CCN(CCn4cc(C(=O)NC(=O)OCC)c(=O)n(CCN(CC)CC)c4=O)CC3)CC2)c(=O)n(CCC(CC)CC)c1=O | 8.7%
ClC(Cl)(Cl)c1ccc(C2OCCO2)cc1 | -6.8%
CN(/N=C/c1ccccn1)C1=NCCCN1 | -22%
CCOC(=O)c1ccc(NC(=O)Oc2ccc(SC)cc2)cc1 | -5.25%
COc1ccc(N=Cc2cc(Cl)cc(Cl)c2OC(=O)c2ccccc2)cc1 | -31.1%
CC1(C)CCC23CCC4(C)C(CCC5C6(C)CCC(=O)C(C)(C)C6CCC54C)C2C1OC3 (configuration not stated) | -4.15%
CC(NC(=O)C(=O)c1ccccc1)c1ccccc1 (configuration not stated) | -2.95%
O=C(O)c1cc(-c2ccccc2)ccc1O | -70.3%
Cc1c(C(=O)O)n2cnnc2c2ccccc12 | 4%
Fc1c(F)c(-c2c(F)c(F)c(Br)c(F)c2F)c(F)c(F)c1Br | -14.6%
CC1(C)Cc2c(oc3ncnc(N)c23)CS1 | -14.1%
CCNc1ccc(S(=O)(=O)O)cc1C(=O)O | 4.05%
COc1ccc(OC)c(NC(=O)C(=O)NNC(=O)c2sc(NNC(C)=O)nc2C)c1 | 28.8%
